The record followed here is ChEMBL document CHEMBL1961873, “Compounds: GSK PKIS; Assays: Nanosyn kinase panel” (2012).

Test [1] deals with T1, Serine/threonine-protein kinase TBK1 (Homo sapiens) (UniProt Q9UHD2).
T1 sequence (whole entry): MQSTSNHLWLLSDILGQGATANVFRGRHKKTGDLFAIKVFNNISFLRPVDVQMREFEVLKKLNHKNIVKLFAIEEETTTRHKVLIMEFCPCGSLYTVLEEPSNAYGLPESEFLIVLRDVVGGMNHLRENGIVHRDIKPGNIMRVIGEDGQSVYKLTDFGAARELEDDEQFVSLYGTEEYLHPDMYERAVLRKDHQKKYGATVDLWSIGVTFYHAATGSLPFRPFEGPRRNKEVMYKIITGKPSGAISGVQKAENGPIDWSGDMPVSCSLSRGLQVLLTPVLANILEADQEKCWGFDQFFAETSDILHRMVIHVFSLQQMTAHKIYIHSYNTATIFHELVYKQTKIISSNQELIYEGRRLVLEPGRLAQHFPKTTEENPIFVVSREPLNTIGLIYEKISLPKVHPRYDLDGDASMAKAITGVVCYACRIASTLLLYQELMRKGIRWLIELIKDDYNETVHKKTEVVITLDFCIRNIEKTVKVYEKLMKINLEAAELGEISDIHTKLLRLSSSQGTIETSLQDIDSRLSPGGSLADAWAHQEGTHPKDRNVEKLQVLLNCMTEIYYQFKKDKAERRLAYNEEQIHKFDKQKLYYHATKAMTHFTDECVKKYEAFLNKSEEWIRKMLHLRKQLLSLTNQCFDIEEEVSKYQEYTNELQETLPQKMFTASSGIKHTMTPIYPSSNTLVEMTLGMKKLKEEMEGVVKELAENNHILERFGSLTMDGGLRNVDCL
The settings on record: at 1 µM.

The target in test [2] is T2, Testis-specific serine/threonine-protein kinase 1 (Homo sapiens) (UniProt Q9BXA7).
T2 sequence (whole entry): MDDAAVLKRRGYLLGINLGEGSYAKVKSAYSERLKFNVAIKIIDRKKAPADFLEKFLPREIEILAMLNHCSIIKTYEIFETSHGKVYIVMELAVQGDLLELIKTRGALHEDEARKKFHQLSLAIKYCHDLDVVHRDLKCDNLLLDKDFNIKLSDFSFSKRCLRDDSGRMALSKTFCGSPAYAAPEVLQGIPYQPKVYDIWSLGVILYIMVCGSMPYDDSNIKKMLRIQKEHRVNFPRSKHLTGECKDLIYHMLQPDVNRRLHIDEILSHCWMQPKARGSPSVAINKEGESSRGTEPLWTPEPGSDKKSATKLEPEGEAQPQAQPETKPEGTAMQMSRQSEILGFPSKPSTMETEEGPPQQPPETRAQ
The settings on record: at 0.1 µM.

Test [3] deals with T2, Testis-specific serine/threonine-protein kinase 1 (Homo sapiens). To be noted: at 1 µM.
Test [4] addresses T3, Testis-specific serine/threonine-protein kinase 2 (Homo sapiens) (UniProt Q96PF2).
T3 sequence (whole entry): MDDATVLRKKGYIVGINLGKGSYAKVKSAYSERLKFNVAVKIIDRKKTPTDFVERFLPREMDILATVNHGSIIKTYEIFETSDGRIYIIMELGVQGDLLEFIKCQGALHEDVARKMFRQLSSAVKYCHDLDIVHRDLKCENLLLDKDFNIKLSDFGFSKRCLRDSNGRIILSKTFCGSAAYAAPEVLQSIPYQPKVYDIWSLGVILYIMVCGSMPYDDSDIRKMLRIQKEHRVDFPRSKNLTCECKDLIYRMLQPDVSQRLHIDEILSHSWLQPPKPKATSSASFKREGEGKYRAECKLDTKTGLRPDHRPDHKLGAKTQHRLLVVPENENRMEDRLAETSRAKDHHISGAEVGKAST
The settings on record: at 0.1 µM.

The target in test [5] is T3, Testis-specific serine/threonine-protein kinase 2 (Homo sapiens). To be noted: at 1 µM.
The target in test [6] is Casein kinase I isoform alpha (Homo sapiens) (UniProt P48729). To be noted: at 0.1 µM.
Chain of Casein kinase I isoform alpha (Homo sapiens) (P48729 2-337 limits assumed): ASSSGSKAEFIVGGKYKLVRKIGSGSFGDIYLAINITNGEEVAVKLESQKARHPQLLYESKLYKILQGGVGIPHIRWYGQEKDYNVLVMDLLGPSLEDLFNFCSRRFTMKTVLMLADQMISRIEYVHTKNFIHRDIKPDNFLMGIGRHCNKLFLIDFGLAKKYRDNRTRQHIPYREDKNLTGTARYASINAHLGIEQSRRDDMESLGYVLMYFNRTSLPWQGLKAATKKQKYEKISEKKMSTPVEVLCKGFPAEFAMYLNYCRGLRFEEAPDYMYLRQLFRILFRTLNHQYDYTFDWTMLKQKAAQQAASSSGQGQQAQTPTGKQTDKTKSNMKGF
For test [7] the target is unchanged. To be noted: at 1 µM.
In test [8] the target is Casein kinase I isoform gamma-1 (Homo sapiens) (UniProt Q9HCP0). To be noted: at 0.1 µM.
Chain of Casein kinase I isoform gamma-1 (Homo sapiens) (Q9HCP0 whole entry, looked up, canonical isoform): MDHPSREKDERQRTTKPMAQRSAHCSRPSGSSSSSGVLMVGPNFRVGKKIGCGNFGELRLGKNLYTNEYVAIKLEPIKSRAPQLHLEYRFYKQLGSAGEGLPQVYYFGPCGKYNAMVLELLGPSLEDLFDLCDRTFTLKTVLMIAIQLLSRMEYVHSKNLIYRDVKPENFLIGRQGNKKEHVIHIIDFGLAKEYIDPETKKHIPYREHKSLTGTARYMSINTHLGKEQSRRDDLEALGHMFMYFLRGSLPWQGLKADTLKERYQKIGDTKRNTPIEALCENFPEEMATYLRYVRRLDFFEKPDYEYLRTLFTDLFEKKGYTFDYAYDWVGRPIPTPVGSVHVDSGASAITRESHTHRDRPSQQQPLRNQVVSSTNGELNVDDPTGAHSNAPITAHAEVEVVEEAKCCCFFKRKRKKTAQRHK
The target is the same in test [9]. To be noted: at 1 µM.
The target of test [10] is Casein kinase I isoform gamma-2 (Homo sapiens) (UniProt P78368). To be noted: at 0.1 µM.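 Further: values are mean inhibition figures reported as part of the GSK PKIS dataset.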
Chain of Casein kinase I isoform gamma-2 (Homo sapiens) (P78368 whole entry, looked up, canonical isoform): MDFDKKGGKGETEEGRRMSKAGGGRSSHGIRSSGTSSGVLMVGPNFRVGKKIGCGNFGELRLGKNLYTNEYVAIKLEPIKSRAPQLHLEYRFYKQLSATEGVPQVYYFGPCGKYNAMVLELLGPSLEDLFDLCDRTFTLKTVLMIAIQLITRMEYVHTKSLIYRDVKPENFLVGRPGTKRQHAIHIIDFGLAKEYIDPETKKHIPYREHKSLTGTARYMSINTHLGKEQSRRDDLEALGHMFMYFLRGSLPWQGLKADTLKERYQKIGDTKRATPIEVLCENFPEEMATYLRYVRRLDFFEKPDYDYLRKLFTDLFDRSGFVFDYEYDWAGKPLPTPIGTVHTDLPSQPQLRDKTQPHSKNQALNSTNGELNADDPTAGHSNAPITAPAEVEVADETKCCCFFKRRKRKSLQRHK

Each structure is given as a SMILES string.

Regarding `COc1cc(N2CCN(C(C)C)CC2)ccc1Nc1nc(Nc2ccc(F)cc2C(N)=O)c2cc[nH]c2n1`, the inhibition was determined as 6.76% in test [1]; 82.8% in test [2]; 95.4% in [3]; 58.6% in test [4]; 90.8% in test [5]; 12.4% in test [6]. In addition, the inhibition came out at 58.3% in [7], 9.86% in [8], 42.2% in test [9] and 7.97% in [10].
For the compound `NS(=O)(=O)c1ccc(Nc2ncc(-c3ccccc3)o2)cc1`, the inhibition turned out to be 8.12% in [1]; 1.35% in test [2]; 2.89% in test [3]; 1.54% in [4]; 1.1% in [5]; 1.88% in [6]. The inhibition in test [7] came to 7.88%; in [8], 2.83%; in test [9], 4.94%; in [10] it was 2.8%.
For `CCn1c(-c2nonc2N)nc2cnc(Oc3cccc(NC(=O)c4ccc(N(C)C)cc4)c3)cc21`, the inhibition in test [1] is 6.31%; in test [2], 10.9%; in test [3] it was 52.2%; in test [4], -0.81%; in test [5], -0.76%; in test [6] it was 2.09%. Besides, the inhibition was found to be 7.22% in [7], 1.44% in [8], 1.65% in [9] and 1.06% in test [10].
Turning to `CNC(=O)c1cncc(/C=C/c2ccccc2Cl)c1`, the inhibition in test [1] was 4.1%; in test [2], 0.22%; in test [3], 1.52%; in test [4] it was -0.03%; in test [5], 2.91%; in [6], 0.76%. Besides, the inhibition in test [7] is -0.31%; in test [8], 0.2%; in test [9], -0.31%; in test [10], 0.91%.
Turning to `Fc1ccc(-c2cc(-c3c[nH]nc3-c3ccccn3)ccn2)cc1`, the inhibition in test [1] worked out at 3.03%; in test [2] it was 6.33%; in test [3], 9.18%; in [4] it was 4.38%; in test [5], 6.99%; in test [6] it was 3.27%. Moreover, the inhibition in [7] was determined as 5.16%; in [8] it was 4.51%; in [9], 7.09%; in test [10] it was 4.03%.
On to `NC(=O)c1sc(-n2cnc3ccc(C(F)(F)F)cc32)cc1OCc1ccccc1Br`, for which the inhibition in test [1] is 2.04%; in test [2], 3.44%; in [3], 3.86%; in test [4] it was 2.62%; in test [5], 2.38%; in [6], 0.93%. The inhibition came out at 2.88% in test [7], 3.36% in test [8], 3.78% in [9] and 3.03% in test [10].
As to `c1ccc(COc2ccc(Nc3ncnc4ccc(-c5ccco5)cc34)cc2)cc1`, the inhibition in test [1] was 0.67%; in test [2] it was -0.63%; in test [3], 0.68%; in [4], 0.44%; in test [5], -0.19%; in test [6] it was -0.74%. In addition, the inhibition turned out to be 0.74% in [7], 0.87% in [8], 1.15% in test [9] and 1.03% in test [10].
`CNC(=O)c1cc(-c2ccc(F)cc2)cc(-c2ccc(S(=O)(=O)N3CCCC3)cc2)c1N`: the inhibition in test [1] was determined as 1.13%; in [2], 2.57%; in test [3], 3.21%; in [4] it was 1.51%; in [5] it was 1.66%; in test [6] it was 2.27%. Moreover, the inhibition in [7] was 3.11%; in test [8], 2.3%; in [9] it was 2.21%; in test [10], 2.4%.
As for `COc1ccc(-c2oc3ncnc(N)c3c2-c2ccc(NC(=O)Nc3cc(C(F)(F)F)ccc3F)cc2)cc1`, the inhibition came to 3.95% in [1]; 4.93% in test [2]; 5.3% in test [3]; 3.63% in test [4]; 3.45% in test [5]; 3.27% in test [6]. In addition, the inhibition in test [7] amounted to 3.17%; in test [8], 2.43%; in [9] it was 3.7%; in [10] it was 2.18%.
Turning to `COc1ccc2[nH]c3c4[nH]c5ccc(OC)cc5c4c4c(c3c2c1)C(=O)NC4=O`, the inhibition stood at 53.9% in test [1]; 3.96% in test [2]; 11.6% in [3]; 3.41% in [4]; 4.83% in test [5]; 2.15% in test [6]. Also, the inhibition in [7] was 5.69%; in [8] it was 4.82%; in [9] it was 4.21%; in [10] it was 2.32%.
For the compound `CN1CCC(n2cnc(-c3ccc(F)cc3)c2-c2ccnc(N)n2)CC1`, the inhibition in test [1] came out at 3.54%; in test [2], 2.05%; in [3], 3.07%; in [4] it was 2.28%; in test [5], 1.61%; in [6], 30.1%. The inhibition was 73.1% in test [7], 1.88% in [8], 9.03% in test [9] and 1.68% in [10].
Consider `CCn1cc(-c2ccnc3[nH]ccc23)c(-c2cccc(NC(=O)Nc3ccc(OCc4ccccc4)cc3)c2)n1`, for which the inhibition is -0.26% in test [1]; 1.75% in test [2]; 1.5% in test [3]; -0.38% in test [4]; -0.63% in [5]; -1.12% in test [6]. The inhibition in test [7] was -1.47%; in test [8], 1%; in test [9] it was 1.59%; in test [10], 0.29%.
For the compound `CN(C)CCOc1ccc(-c2nc(-c3ccncc3)c(-c3ccc4c(c3)CC/C4=N\O)[nH]2)cc1`, the inhibition turned out to be 3.98% in test [1]; 1.85% in test [2]; 2.25% in test [3]; 3.34% in test [4]; 2.43% in [5]; 3.41% in test [6]. Besides, the inhibition came out at 7.2% in test [7], 2.51% in [8], 4.6% in test [9] and 2.26% in test [10].
As to `CN1CCC(n2cnc(-c3ccc(F)cc3)c2-c2ccnc(Nc3ccccc3)n2)CC1`, the inhibition in [1] was found to be 2.8%; in test [2], 3.05%; in test [3] it was 3.21%; in test [4], 2.5%; in test [5], 2.86%; in [6] it was 53.5%. For the same compound, the inhibition was 83.6% in test [7], 7.05% in test [8], 42% in [9] and 4.57% in test [10].
In the case of `COC(=O)Nc1nc2ccc(Oc3ccc(NC(=O)Nc4cccc(Cl)c4)cc3)cc2[nH]1`, the inhibition was -2.2% in test [1]; 2.29% in test [2]; 0.67% in test [3]; -0.06% in [4]; -0.21% in test [5]; 0.11% in test [6]. The inhibition is 0.94% in test [7], 0.68% in test [8], 1.34% in test [9] and 0.75% in test [10].
`Fc1ccc(-c2nn3ccccc3c2-c2ccncc2)cc1`: the inhibition is 0.18% in test [1]; 1.12% in [2]; 1.44% in [3]; -0.56% in [4]; 0.24% in test [5]; 13.7% in test [6]. Moreover, the inhibition in test [7] came to 58.4%; in [8] it was 1.48%; in test [9], 8.01%; in [10], 1.65%.
As for `CNC(=O)c1cccc(C#Cc2cncnc2Nc2ccc(OCc3cccc(F)c3)c(Cl)c2)c1`, the inhibition is 0.61% in [1]; 1.65% in [2]; 1.56% in [3]; 1.7% in test [4]; 2.08% in test [5]; -4.8% in [6]. Further, the inhibition in [7] came out at 0.1%; in test [8] it was 1.2%; in [9], 1.46%; in [10], 1.23%.

In general, inhibition refers to the drop in the measured response relative to a control, in per cent.
